Experimental data as given in ChEMBL document CHEMBL3988442, “University of Dundee, Small-Polar-MMV Screening Library” (2021).
For some assays here: Results with a measured potency or affinity are listed apart.

Columns and labels:
Design in all cases: scale not given: direction of the effect not stated beside the values
[1] = target: Protein translocase subunit SecA (Escherichia coli (strain K12)) (UniProt P10408); test: Assay to Identify E. coli SecA ATPase Inhibitors; format: functional; settings: 30 µM
Sequence of Protein translocase subunit SecA (Escherichia coli (strain K12)) (P10408 whole entry): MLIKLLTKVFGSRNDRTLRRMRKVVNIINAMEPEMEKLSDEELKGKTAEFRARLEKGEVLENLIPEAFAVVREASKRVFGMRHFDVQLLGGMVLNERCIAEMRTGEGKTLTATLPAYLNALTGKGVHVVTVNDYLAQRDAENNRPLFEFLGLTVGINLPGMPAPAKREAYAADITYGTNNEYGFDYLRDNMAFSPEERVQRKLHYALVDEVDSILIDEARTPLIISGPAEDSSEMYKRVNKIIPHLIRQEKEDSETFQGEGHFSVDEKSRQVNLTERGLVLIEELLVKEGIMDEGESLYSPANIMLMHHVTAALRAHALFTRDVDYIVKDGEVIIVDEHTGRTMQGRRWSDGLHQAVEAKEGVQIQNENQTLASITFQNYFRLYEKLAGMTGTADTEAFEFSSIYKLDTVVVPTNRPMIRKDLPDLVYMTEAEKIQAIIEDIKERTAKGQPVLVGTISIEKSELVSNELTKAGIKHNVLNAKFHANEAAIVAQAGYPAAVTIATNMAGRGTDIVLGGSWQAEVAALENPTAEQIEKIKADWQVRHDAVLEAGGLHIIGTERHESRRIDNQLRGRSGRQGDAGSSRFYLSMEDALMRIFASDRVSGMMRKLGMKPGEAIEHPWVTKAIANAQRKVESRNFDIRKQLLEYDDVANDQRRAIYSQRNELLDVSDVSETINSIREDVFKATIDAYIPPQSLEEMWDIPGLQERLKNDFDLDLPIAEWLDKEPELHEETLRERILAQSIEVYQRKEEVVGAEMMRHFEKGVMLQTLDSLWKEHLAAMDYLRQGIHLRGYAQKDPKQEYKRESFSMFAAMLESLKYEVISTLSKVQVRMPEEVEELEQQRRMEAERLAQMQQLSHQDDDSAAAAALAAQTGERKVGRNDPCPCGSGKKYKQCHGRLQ

[2] = target: T1, Ubiquitin-activating enzyme e1, putative (Leishmania donovani (strain BPK282A1)) (UniProt E9BSI1); test: Leishmania donovani Ubiquitin Activating Enzyme (LdE1); format: functional; settings: 30 µM
T1 sequence (whole entry): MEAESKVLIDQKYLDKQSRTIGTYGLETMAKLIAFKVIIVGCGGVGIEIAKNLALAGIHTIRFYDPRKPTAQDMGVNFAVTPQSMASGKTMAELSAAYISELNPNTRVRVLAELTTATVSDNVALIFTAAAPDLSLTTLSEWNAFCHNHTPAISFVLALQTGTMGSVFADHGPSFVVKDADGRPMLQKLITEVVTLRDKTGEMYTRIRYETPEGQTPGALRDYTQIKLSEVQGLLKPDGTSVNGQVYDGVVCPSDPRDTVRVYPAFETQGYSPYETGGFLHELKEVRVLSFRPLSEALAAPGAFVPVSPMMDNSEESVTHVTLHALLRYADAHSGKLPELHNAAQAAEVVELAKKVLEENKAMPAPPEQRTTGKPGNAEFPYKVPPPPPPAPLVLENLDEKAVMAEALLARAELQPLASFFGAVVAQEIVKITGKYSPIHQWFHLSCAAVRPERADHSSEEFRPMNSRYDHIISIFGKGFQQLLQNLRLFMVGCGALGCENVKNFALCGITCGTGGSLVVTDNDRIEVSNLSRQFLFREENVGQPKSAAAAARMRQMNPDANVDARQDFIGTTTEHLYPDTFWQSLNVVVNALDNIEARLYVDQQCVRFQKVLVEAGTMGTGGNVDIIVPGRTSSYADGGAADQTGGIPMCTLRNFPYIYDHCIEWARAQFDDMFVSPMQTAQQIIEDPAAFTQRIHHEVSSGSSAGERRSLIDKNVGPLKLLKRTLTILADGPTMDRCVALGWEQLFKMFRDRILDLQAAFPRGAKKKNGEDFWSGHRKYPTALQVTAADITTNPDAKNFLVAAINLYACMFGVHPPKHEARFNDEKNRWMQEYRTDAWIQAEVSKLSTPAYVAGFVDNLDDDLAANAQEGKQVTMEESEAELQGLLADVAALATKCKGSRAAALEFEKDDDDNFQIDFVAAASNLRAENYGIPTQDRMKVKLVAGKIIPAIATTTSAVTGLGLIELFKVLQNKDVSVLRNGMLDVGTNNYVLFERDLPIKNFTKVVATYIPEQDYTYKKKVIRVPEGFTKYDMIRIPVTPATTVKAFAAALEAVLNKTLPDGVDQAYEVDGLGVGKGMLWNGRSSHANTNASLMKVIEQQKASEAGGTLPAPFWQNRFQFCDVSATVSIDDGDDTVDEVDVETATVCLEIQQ

[3] = target: AMP-activated protein kinase, AMPK (Homo sapiens) (UniProt P54646+O43741+P54619+Q9UGJ0+Q9Y478+Q13131+Q9UGI9); test: AMP-dependent Kinase enzyme assay. An in vitro enzyme assay that detects ADP turnover that is directly proportional to AMPK activity. This uses naive AMPK that is activated during the assay with MK-8722; format: functional; settings: 30 µM
[4] = target: Sialic acid-binding Ig-like lectin 9 (Homo sapiens) (UniProt Q9Y336); test: Hs-Siglec9 ALPHAscreen SOP 20170721; settings: 10 µM
Sequence of Sialic acid-binding Ig-like lectin 9 (Homo sapiens) (Q9Y336 whole entry): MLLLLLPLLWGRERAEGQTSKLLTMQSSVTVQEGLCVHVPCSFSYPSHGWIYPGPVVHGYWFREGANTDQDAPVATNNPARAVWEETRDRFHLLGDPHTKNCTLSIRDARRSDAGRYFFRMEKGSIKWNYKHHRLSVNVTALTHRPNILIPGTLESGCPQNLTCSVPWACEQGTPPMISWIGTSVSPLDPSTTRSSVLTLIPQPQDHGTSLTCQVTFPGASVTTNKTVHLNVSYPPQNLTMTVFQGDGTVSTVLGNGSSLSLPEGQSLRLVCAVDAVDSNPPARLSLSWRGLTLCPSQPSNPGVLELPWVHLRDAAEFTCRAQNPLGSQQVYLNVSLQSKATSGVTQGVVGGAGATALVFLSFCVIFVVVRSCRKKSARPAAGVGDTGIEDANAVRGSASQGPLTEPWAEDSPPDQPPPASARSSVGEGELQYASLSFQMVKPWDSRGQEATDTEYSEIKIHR

Trypanosoma cruzi = test: Trypanosoma cruzi phosphomannomutase and mannose-1-phosphate guanylyltransferase assay; format: functional; settings: 10 µM
[5] = target: T2, Arginase-2, mitochondrial (Homo sapiens) (UniProt P78540); test: in vitro enzyme assay to detect the production of urea directly proportional to the activity of Arginase II; format: functional; settings: 33.3 µM; also: in the data most compounds retested in dose-response had high values
T2 sequence (whole entry): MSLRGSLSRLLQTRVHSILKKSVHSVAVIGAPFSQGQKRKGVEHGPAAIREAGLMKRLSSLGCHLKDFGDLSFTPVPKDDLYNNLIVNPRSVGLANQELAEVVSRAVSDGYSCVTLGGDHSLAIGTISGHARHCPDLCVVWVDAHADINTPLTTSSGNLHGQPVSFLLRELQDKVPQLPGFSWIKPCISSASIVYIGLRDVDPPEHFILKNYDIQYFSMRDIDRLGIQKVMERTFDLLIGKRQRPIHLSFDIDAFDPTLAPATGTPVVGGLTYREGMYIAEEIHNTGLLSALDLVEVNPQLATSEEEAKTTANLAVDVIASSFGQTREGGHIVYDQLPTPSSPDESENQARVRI

[6] = target: T3, Proteasome subunit beta (Trypanosoma cruzi) (UniProt O96673); test: Trypanosoma cruzi proteasome chymotrypsin-like activity (TcProtChymo) assay.; also: in the data most compounds retested in dose-response had high values; format: functional; settings: 9.37 µM
T3 sequence (whole entry): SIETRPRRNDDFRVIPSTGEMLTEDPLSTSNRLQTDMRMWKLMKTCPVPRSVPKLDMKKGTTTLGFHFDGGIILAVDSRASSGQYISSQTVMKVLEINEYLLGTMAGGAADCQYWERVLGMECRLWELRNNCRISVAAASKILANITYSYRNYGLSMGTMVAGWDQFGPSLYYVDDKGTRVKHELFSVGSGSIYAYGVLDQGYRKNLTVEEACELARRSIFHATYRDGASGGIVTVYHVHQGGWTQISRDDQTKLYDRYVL

Homo sapiens = species: Homo sapiens; test: To identify inhibition of the IFN signalling (Jak-Stat) pathway via expression of an eGFP reporter gene under the control of an IFN-stimulated response element (ISRE) containing MxA promoter.; format: functional; settings: 30 µM
[7] = target: T4, Tyrosyl-tRNA synthetase, putative (Trypanosoma cruzi (strain CL Brener)) (UniProt Q4DSP6); test: Trypanosoma cruzi tyrosyl tRNA synthetase (TcYRS) _High Tyrosine SOP; format: functional; settings: 30 µM; also: in the data most compounds retested in dose-response had high values
T4 sequence (whole entry): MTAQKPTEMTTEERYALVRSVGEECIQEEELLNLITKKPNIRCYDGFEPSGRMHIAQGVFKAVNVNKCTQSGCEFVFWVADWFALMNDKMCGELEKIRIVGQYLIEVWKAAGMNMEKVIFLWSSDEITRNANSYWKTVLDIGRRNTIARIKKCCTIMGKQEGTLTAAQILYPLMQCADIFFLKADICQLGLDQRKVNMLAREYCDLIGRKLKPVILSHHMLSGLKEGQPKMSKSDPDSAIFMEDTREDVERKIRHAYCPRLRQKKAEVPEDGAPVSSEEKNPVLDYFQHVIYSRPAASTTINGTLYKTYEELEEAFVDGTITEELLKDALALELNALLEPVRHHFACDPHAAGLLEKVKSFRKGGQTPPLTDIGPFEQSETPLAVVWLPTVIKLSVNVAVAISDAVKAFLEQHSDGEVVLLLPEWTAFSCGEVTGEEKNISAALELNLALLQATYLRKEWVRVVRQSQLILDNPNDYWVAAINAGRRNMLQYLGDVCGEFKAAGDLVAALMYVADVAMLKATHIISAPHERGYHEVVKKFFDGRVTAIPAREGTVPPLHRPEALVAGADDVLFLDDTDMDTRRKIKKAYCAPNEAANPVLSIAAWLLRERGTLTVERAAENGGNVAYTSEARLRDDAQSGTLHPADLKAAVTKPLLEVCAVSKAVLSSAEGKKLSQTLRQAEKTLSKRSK

[8] = target: T4, Tyrosyl-tRNA synthetase, putative (Trypanosoma cruzi (strain CL Brener)); test: Trypanosoma cruzi tyrosyl tRNA synthetase (TcYRS) SOP; format: functional; settings: 30 µM
[9] = target: Chromo domain-containing protein 1 (Saccharomyces cerevisiae (strain ATCC 204508 / S288c) (Baker's yeast)) (UniProt P32657); test: ScCHD-1 Enzyme Inhibition Assay; format: functional; settings: 30 µM; also: in the data most compounds retested in dose-response had high values
Sequence of Chromo domain-containing protein 1 (Saccharomyces cerevisiae (strain ATCC 204508 / S288c) (Baker's yeast)) (P32657 whole entry, the tested form may be a part): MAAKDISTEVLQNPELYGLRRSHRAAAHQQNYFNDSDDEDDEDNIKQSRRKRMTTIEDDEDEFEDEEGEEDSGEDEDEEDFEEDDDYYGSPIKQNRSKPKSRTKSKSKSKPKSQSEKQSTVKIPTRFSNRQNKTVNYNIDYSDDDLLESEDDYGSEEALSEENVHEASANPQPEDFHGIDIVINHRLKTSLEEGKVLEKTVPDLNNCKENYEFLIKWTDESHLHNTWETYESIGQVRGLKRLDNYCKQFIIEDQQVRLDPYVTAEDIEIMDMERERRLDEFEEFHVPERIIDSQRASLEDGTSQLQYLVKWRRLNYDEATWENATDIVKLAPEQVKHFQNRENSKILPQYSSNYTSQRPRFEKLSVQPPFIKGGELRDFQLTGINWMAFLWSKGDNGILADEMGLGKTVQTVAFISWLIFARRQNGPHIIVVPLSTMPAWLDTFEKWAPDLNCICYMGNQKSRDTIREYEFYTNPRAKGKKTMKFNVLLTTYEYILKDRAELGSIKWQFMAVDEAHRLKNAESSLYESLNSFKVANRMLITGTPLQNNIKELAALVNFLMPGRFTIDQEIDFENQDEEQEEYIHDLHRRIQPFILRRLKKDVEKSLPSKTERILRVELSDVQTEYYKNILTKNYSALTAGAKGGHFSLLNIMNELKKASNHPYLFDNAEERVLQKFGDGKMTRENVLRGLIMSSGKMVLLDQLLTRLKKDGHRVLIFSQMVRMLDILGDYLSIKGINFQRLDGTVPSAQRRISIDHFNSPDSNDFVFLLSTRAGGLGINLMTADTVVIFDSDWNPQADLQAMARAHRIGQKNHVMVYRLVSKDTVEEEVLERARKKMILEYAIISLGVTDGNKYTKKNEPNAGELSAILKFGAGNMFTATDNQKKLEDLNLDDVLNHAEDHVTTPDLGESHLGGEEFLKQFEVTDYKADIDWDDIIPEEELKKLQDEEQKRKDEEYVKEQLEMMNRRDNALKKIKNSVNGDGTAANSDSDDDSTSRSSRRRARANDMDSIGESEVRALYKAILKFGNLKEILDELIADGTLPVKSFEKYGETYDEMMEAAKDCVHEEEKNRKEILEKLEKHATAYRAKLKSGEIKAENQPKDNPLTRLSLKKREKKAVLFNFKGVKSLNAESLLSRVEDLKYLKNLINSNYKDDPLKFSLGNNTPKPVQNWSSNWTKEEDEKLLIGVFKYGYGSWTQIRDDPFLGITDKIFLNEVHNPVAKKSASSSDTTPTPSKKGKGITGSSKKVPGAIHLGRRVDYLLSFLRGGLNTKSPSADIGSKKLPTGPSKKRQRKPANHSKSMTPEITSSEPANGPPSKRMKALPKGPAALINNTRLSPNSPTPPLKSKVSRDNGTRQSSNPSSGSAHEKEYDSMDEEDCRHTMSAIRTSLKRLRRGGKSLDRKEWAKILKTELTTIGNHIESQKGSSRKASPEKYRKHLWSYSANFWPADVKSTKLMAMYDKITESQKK

SMILES	Percent Effect [1] [%]	Percent Effect [2] [%]	Percent Effect [3] [%]	Percent Effect [4] [%]	Percent Effect (Trypanosoma cruzi) [%]	Percent Effect [5] [%]	Percent Effect [6] [%]	Percent Effect (Homo sapiens) [%]	Percent Effect [7] [%]	Percent Effect [8] [%]	Percent Effect [9] [%]
Cc1cccc(C(=O)NCc2ccnc(N(C)C)c2)n1	1.73	-5.2	2.32	6.58	-3.04	2.32	3.15	15.9	0	-37.6	8
COc1ccc(-n2cnnc2SCC(C)(C)O)cn1	-0.589	2.67	-3.7	25.4	3.02	16.7	-5.75	15.9	3.83	3.7	-1.24
CC(Cn1cccn1)NC(=O)NCCc1ccc(Cl)s1 (configuration not stated)	-0.239	22.8	0.135	-8.1	-0.283	1.52	9.75	5.52	3.45	16.5	-2.95
COCCN1CCC(CNC(=O)C2(c3cc(C)cc(C)c3)CCC2)C1 (configuration not stated)	-8.07	0	-6.3	-4.59	-1.77	2.88	-4.82	-6.37	2.46	1.24	2.35
CCn1ccnc1CN1CCC(CNC(=O)c2ccc(C)nc2)C1 (configuration not stated)	-0.749	10.4	4.72	15.7	6.39	-1.38	12	15.6	8.6	16.1	-3.08
Cc1ccc(CNC(=O)Nc2nnc(C)s2)cn1	-1.62	23.7	1.54	-3.95	1.03	2.16	15.1	1.76	8.37	25.9	-9.14
CCOc1ccc(CN(C)C(=O)NC(C)c2nncn2C)cc1 (configuration not stated)	1.14	15.3	-8.94	7	0.0972	4.42	18.4	11.4	7.37	5.13	-0.989
CNS(=O)(=O)Cc1ccc(CNC(=O)Nc2cn[nH]c2)cc1	-5.68	20.2	6.15	-12.1	-3.68	1.52	8.11	18.9	2.46	13.9	-0.403
Cc1ccc(CNCc2ccc(-n3nc(C)cc3C)nc2)cc1	-1.16	13.2	0.483	7.65	1.5	0.383	11.4	6.18	9.31	19.5	-9.49
O=C(c1ccn[nH]1)N1CCCC(n2cncn2)C1 (configuration not stated)	-7.58	11.4	-2.36	4.37	-0.718	0.645	12.9	6.04	2.08	15.2	-14.9
CC(C(N)=O)S(=O)(=O)Cc1cc(Cl)c2c(c1)OCO2 (configuration not stated)	-0.171	15.8	1.18	-10.6	-3.83	7.91	6.51	7.44	5.42	13.6	-7.99
CC1(C)CC(N(Cc2ccccc2)Cc2cccnc2)CC(C)(C)N1	-8.83	17.6	-4.84	9.22	5.73	-6.73	7.8	-4.57	6.45	9.09	-29.8
Cn1c(NCC(O)c2ccc(F)cc2F)c(C#N)c(=O)n(C)c1=O (configuration not stated)	-4.86	17.7	-12.9	-5.84	1.6	6.46	4.01	-3.56	5.42	13.9	-7.19
CCn1nc(C)c2nc(C(C)C)nc(NCCCO)c21	-2.47	12	4.47	13.2	1.97	0.176	12.6	33.7	4.23	12.8	-6.99
COc1ccc(CNCC(C)Oc2ccccn2)cc1Br (configuration not stated)	0.219	17.3	-6.72	0.831	5.3	-4.75	9.8	3.97	11.6	12.8	-11.9
O=C(CCc1nccs1)N1CCC(N2CCNC2=O)CC1	-3.04	13.7	-3.05	-5.29	-3.33	1.82	12.6	12.7	5.38	12.5	-3.97
COCCn1ccc(=O)c(OCC(=O)Nc2ccccc2)c1C	-2.63	6.67	2.07	6.98	1.38	1.23	19.4	-6.23	1.06	20.5	-0.358
CC1c2ncc(Cn3cncn3)n2CCN1C(=O)C1CCOCC1 (configuration not stated)	-4.07	10.7	-5.52	0.0625	4.83	-56.5	5.13	-14.3	3.12	7.5	-6.18
COCCCNC(=O)CN1CCCC1c1c(C)nn(C)c1Cl (configuration not stated)	-8	8.86	-7.07	-3.46	2.15	2.37	7.38	-0.237	1.04	-7.59	-25.1
Cn1cnc2c1CCN(Cc1nc(Cc3ccccc3)no1)C2	-2.4	-7.89	-7.72	-0.869	3.27	4.68	-0.931	1.02	11.3	6.17	3.08
COc1ccccc1CN(C)C(=O)c1cc(CN2CCC(O)CC2)on1	-4.25	2.74	26.1	19.3	3.53	18.6	12.8	-1.57	6.45	20	100
CCn1ccnc1CN1CCN(Cc2ccc(C#N)cc2)CC1	-5.95	21.1	-10.9	-5.15	9.96	-4.6	15.9	19.8	3.43	19.5	-11.6
